Results: PubChem BioAssay (NCI)
This is part of a sample that, as a whole, favours compounds with a hit. Of some 79,000 tested, about 15% had one in any assay. The source made the active and inactive calls. Cut-off read from the data, not from the text of the source: active = growth inhibition above about 70%; inactive = the rest.

Tests used:
[1] = NCI Yeast Anticancer Drug Screen. Data for the rad52 strain (AID 147);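 note: 0% = growth of vehicle-treated control cultures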; conditions: S. cerevisiae rad52 mutant growth inhibition, active compounds read high
Procedure, shortened: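 Growth of repair-deficient yeast cells was compared between compound-treated and vehicle-treated cultures to give percent inhibition.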

[2] = NCI Yeast Anticancer Drug Screen. Data for the wt1 strain (AID 149);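 note: 0% = growth of vehicle-treated wt1 cultures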; conditions: S. cerevisiae wt1 strain (SPY 50644) growth inhibition, active compounds read high
Procedure, shortened: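 Each compound is tested on wt1 yeast and the loss of growth versus vehicle gives the inhibition value.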

[3] = NCI Yeast Anticancer Drug Screen. Data for the rad50EPP+ strain (AID 151);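 note: 0% = growth of vehicle-treated control cultures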; conditions: S. cerevisiae rad50 mutant strain, active compounds read high
Procedure, shortened: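 Measured: growth inhibition of rad50EPP+ yeast. Reference: vehicle-treated controls. Screen uses strains with defined genetic alterations in DNA damage repair or cell cycle control.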

[4] = NCI Yeast Anticancer Drug Screen. Data for the mgt1 strain (AID 153); conditions: S. cerevisiae mgt1 mutant growth inhibition, active compounds read high
Procedure, shortened: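 Compounds were applied to mgt1 mutant yeast, and growth was then compared against vehicle-treated control cultures to give percent inhibition.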

[5] = NCI Yeast Anticancer Drug Screen. Data for the rad50 strain (AID 155);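 note: 0% = growth of vehicle-only cultures of the same strain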; conditions: S. cerevisiae rad50 strain growth inhibition, active compounds read high
Procedure, shortened: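 Vehicle-treated cultures provide the reference for the growth inhibition reported for compound-exposed, repair-deficient yeast.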

[6] = NCI Yeast Anticancer Drug Screen. Data for the mec2-1 strain (AID 157); conditions: S. cerevisiae mec2-1 strain, active compounds read high
Procedure, shortened: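 Compounds were applied to mec2-1 yeast cells. Their growth was then compared with that of vehicle-treated cultures to give growth inhibition.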

[7] = NCI Yeast Anticancer Drug Screen. Data for the rad14 strain (AID 159);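 note: 0% = growth of vehicle-treated control cultures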; conditions: S. cerevisiae rad14 strain growth inhibition, active compounds read high
Procedure, shortened: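 Inhibition of growth is reported for a repair-deficient yeast mutant following compound treatment, calculated relative to cultures that received vehicle.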

[8] = NCI Yeast Anticancer Drug Screen. Data for the sgs1 mgt1 strain (AID 161);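 note: 0% = growth of cultures given vehicle only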; conditions: S. cerevisiae sgs1 mgt1 strain, active compounds read high
Procedure, shortened: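 Yeast cells carrying a defined DNA-repair defect were exposed to test compounds. Growth inhibition was measured relative to vehicle-treated controls.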

[9] = NCI Yeast Anticancer Drug Screen. Data for the CLN2oe strain (AID 163);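 note: 0% = growth of vehicle-only control cultures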; conditions: S. cerevisiae CLN2oe strain, active compounds read high
Procedure, shortened: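 Cells of an engineered yeast line with disturbed cell-cycle regulation are treated with compound. Inhibition of growth is then calculated relative to the vehicle-treated reference.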

[10] = NCI Yeast Anticancer Drug Screen. Data for the cln2 rad14 strain (AID 165);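 note: 0% = growth equal to vehicle treated cultures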; conditions: S. cerevisiae cln2 rad14 strain, active compounds read high
Procedure, shortened: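 Strain: cln2 rad14 yeast, altered in cell cycle control and DNA damage repair. Read-out: growth inhibition vs vehicle.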

[11] = NCI Yeast Anticancer Drug Screen. Data for the bub3 strain (AID 167); conditions: S. cerevisiae bub3 mutant strain, active compounds read high
Procedure, shortened: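 Mutant yeast screening strain plus compound; vehicle-treated cultures serve as the 0% inhibition reference.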

[12] = NCI Yeast Anticancer Drug Screen. Data for the wt2 strain (AID 169); conditions: S. cerevisiae wt2 strain growth inhibition, active compounds read high
Procedure, shortened: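 Growth of compound-treated yeast is measured and expressed as inhibition relative to vehicle-only controls.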

[13] = NCI Yeast Anticancer Drug Screen. Data for the mlh1 strain (AID 171);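 note: 0% = growth of vehicle-treated control cultures of the same strain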; conditions: S. cerevisiae mlh1 strain growth inhibition, active compounds read high
Procedure, shortened: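 Test agents were incubated with yeast bearing a defined DNA damage repair or cell cycle control alteration; values are growth inhibition normalised to vehicle-treated cultures.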

[14] = NCI Yeast Anticancer Drug Screen. Data for the sgs1 strain (AID 173);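 note: 0% = growth of vehicle-only control cultures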; conditions: S. cerevisiae sgs1 mutant, active compounds read high
Procedure, shortened: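 Strain with an altered DNA repair or cell cycle pathway exposed to compound. Growth then measured. Value = inhibition versus vehicle control.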

[15] = NCI Yeast Anticancer Drug Screen. Data for the mlh1 rad18 strain (AID 175); conditions: S. cerevisiae mlh1 rad18 strain growth inhibition, active compounds read high
Procedure, shortened: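 A repair-deficient yeast strain is exposed to test compound, and growth is scored relative to vehicle-treated controls.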

[16] = NCI Yeast Anticancer Drug Screen. Data for the rad18 strain (AID 177); conditions: S. cerevisiae rad18 mutant growth inhibition, active compounds read high
Procedure, shortened: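 DNA-repair-defective yeast; compound treatment; growth inhibition scored against vehicle.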

[17] = at 5.0 µM (retest, dose inferred, filed as 0.5)
[18] = at 50.0 µM (retest, dose inferred, filed as 5.0)

Measured: growth inhibition

O=C(c1cc(Br)ccc1O)c1cc(Br)ccc1O
inactive: [1]; at 1.2 µM 13% | [2]; at 1.2 µM 9% | [3]; at 1.2 µM 16% | [3]; at 3.7 µM 47% | [4]; at 1.2 µM 38% | [5]; at 1.2 µM 13% | [5]; at 3.7 µM 67% | [5]; [17] 2% | [6]; at 1.2 µM 29% | [6]; [17] 20% | [7]; at 1.2 µM 8% | [7]; at 3.7 µM 40% | [8]; [17] 22% | [9]; at 1.2 µM 34% | [10]; [17] -3% | [11]; at 1.2 µM 17% | [11]; [17] 5% | [12]; at 1.2 µM 12% | [13]; at 1.2 µM 23% | [14]; at 1.2 µM 32% | [15]; [17] 45% | [16]; at 1.2 µM 32%
active: [1]; at 3.7 µM 80% | [1]; at 11.0 µM 99% | [1]; at 33.0 µM 99% | [1]; at 100.0 µM 99% | [2]; at 3.7 µM 78% | [2]; at 11.0 µM 99% | [2]; at 33.0 µM 100% | [2]; at 100.0 µM 100% | [3]; at 11.0 µM 90% | [3]; at 33.0 µM 99% | [3]; at 100.0 µM 99% | [4]; at 3.7 µM 95% | [4]; at 11.0 µM 99% | [4]; at 33.0 µM 100% | [4]; at 100.0 µM 100% | [5]; at 11.0 µM 99% | [5]; at 33.0 µM 99% | [5]; [18] 99% | [5]; at 50.0 µM 99.3% | [5]; at 100.0 µM 99% | [6]; at 3.7 µM 97% | [6]; at 11.0 µM 99% | [6]; at 33.0 µM 100% | [6]; [18] 100% | [6]; at 50.0 µM 99.5% | [6]; at 100.0 µM 100% | [7]; at 11.0 µM 99% | [7]; at 33.0 µM 100% | [7]; at 100.0 µM 98% | [8]; [18] 97% | [8]; at 50.0 µM 99.4% | [9]; at 3.7 µM 96% | [9]; at 11.0 µM 100% | [9]; at 33.0 µM 99% | [9]; at 100.0 µM 99% | [10]; [18] 98% | [10]; at 50.0 µM 98.7% | [11]; at 3.7 µM 90% | [11]; at 11.0 µM 99% | [11]; at 33.0 µM 99% | [11]; [18] 99% | [11]; at 50.0 µM 99.2% | [11]; at 100.0 µM 99% | [12]; at 3.7 µM 87% | [12]; at 11.0 µM 99% | [12]; at 33.0 µM 100% | [12]; at 100.0 µM 100% | [13]; at 3.7 µM 93% | [13]; at 11.0 µM 99% | [13]; at 33.0 µM 100% | [13]; at 100.0 µM 100% | [14]; at 3.7 µM 90% | [14]; at 11.0 µM 99% | [14]; at 33.0 µM 100% | [14]; at 100.0 µM 100% | [15]; [18] 99% | [15]; at 50.0 µM 99.4% | [16]; at 3.7 µM 89% | [16]; at 11.0 µM 99% | [16]; at 33.0 µM 99% | [16]; at 100.0 µM 99%
